# Among all 39,000 compounds or so, about 3,300 (8.5%) were called active. Many of the other results were omitted from the sample, so actives are more common in it than they were.
# Test system: HepG2
# Assay: cytotoxicity call (relative viability < 0.9)
# Conditions: 10 µM
row,Structure (SMILES),cytotoxicity call
1,C=C(NC(=O)C(=C)NC(=O)c1csc(C2=N[C@H]3c4csc(n4)[C@H]4NC(=O)c5csc(n5)[C@H](C(C)(O)[C@@H](C)O)NC(=O)[C@H]5CSC(=N5)C(=CC)NC(=O)[C@H]([C@@H](C)O)NC(=O)c5csc(n5)[C@]3(CC2)NC(=O)[C@H](C)NC(=O)C(=C)NC(=O)[C@H](C)NC(=O)[C@H]([C@H](C)CC)N[C@@H]2C=Cc3c([C@H](C)O)cc(nc3[C@H]2O)C(=O)O[C@@H]4C)n1)C(N)=O (some centres undefined),active
2,Cc1ccc(S(=O)(=O)Nc2ccc3c(c2)CC(=O)N([C@H](C)CO)C[C@@H](C)[C@@H](CN(C)S(=O)(=O)c2c(C)noc2C)O3)cc1,inactive
3,CC(C)NC(=O)Nc1ccc2c(c1)CC(=O)N([C@H](C)CO)C[C@H](C)[C@H](CN(C)Cc1ccc3c(c1)OCO3)O2,inactive
4,COc1ccc(CN(C)C[C@@H]2OCCCC[C@@H](C)Oc3ccc(NS(=O)(=O)c4c(C)noc4C)cc3C(=O)N([C@H](C)CO)C[C@H]2C)cc1,inactive
5,COc1ccc(CCC(=O)c2c(O)cc(O[C@@H]3O[C@H](CO)[C@@H](O)[C@H](O)[C@H]3O[C@@H]3O[C@@H](C)[C@H](O)[C@@H](O)[C@H]3O)cc2O)cc1O,inactive
6,CN1C(=O)c2cc(NC(=O)Nc3ccccc3F)ccc2OC[C@H]2O[C@@H](CC(=O)NCc3ccc(-c4ccccc4)cc3)CC[C@@H]21,inactive
7,C[C@@H]1CCCCO[C@@H](CN(C)C(=O)Nc2ccccc2)[C@@H](C)CN([C@H](C)CO)C(=O)c2cc(NC(=O)Nc3ccc(F)cc3)ccc2O1,inactive
8,O=C(C[C@@H]1CC[C@@H]2[C@H](COC[C@@H](O)CN2S(=O)(=O)c2ccccc2)O1)NCCN1CCCC1,inactive
9,Cc1noc(C)c1NC(=O)Nc1ccc2c(c1)C(=O)N([C@H](C)CO)C[C@@H](C)[C@H](CN(C)C(=O)Nc1ccc(C(F)(F)F)cc1)OCCCC[C@H](C)O2,inactive
10,C[C@@H]1CCCCO[C@@H](CN(C)S(=O)(=O)c2ccc(Cl)cc2)[C@@H](C)CN([C@@H](C)CO)C(=O)c2cc(NC(=O)CCC(F)(F)F)ccc2O1,inactive
11,C[C@H]1CN([C@@H](C)CO)C(=O)c2cc(NC(=O)Nc3cccc4ccccc34)ccc2O[C@@H]1CN(C)Cc1ccccc1,inactive
12,C[C@H]1CN([C@@H](C)CO)C(=O)Cc2cc(NS(=O)(=O)c3ccc(F)cc3)ccc2O[C@H]1CN(C)S(=O)(=O)c1cccs1,inactive
13,CCCNC(=O)c1cc2c(c(-c3cccc(-c4cccc(F)c4)c3)n1)[C@@H](CCO)N([S@](=O)C(C)(C)C)C2,inactive
14,C[C@H]1CN([C@@H](C)CO)S(=O)(=O)c2ccc(C#CC3(O)CCCC3)cc2O[C@H]1CN(C)C(=O)Nc1ccc(F)cc1,inactive
15,C[C@@H]1CCCCO[C@@H](CN(C)Cc2ccc3c(c2)OCO3)[C@H](C)CN([C@@H](C)CO)C(=O)c2cc(NC(=O)Nc3ccc4c(c3)OCO4)ccc2O1,inactive
16,Cc1ccc(S(=O)(=O)Nc2ccc3c(c2)C(=O)N([C@@H](C)CO)C[C@H](C)[C@@H](CN(C)S(C)(=O)=O)O3)cc1,inactive
17,C[C@@H]1CCCCO[C@@H](CN(C)CC2CCCCC2)[C@H](C)CN([C@@H](C)CO)C(=O)c2cc(NC(=O)Nc3ccc4c(c3)OCO4)ccc2O1,inactive
18,C[C@@H]1CCCCO[C@H](CN(C)S(=O)(=O)c2ccc(Cl)cc2)[C@@H](C)CN([C@H](C)CO)C(=O)c2cc(NS(=O)(=O)c3ccccc3)ccc2O1,inactive
19,C[C@@H]1CCCCO[C@H](CN(C)Cc2ccc3c(c2)OCO3)[C@H](C)CN([C@@H](C)CO)C(=O)c2cc(NC(=O)C3CCCCC3)ccc2O1,active
20,COc1ccc2c3c([nH]c2c1)[C@@H](CO)N(C[C@]13CCN(CC1)C(=O)c1ccccc1F)C(=O)Nc1ccc(cc1)F,inactive
21,CCCCc1oc2ccccc2c1C(=O)c1cc(I)c(OCCN(CC)CC)c(I)c1.Cl,active
22,CCN(CC)CCc1nc(-c2ccccc2)no1.O=C(O)CC(O)(CC(=O)O)C(=O)O,active

row,Structure (SMILES),cytotoxicity call
1,C[C@@H]1CN([C@H](C)CO)C(=O)Cc2cc(NC(=O)Nc3cccc4ccccc34)ccc2O[C@H]1CN(C)Cc1ccc(-c2ccccc2)cc1,inactive
2,C[C@@H]1CN([C@@H](C)CO)C(=O)c2cccc(NC(=O)Nc3ccccc3)c2O[C@H]1CN(C)Cc1ccc(C(F)(F)F)cc1,inactive
3,C[C@@H]1CN([C@@H](C)CO)C(=O)c2cc(C#CCc3ccccc3)cnc2O[C@@H]1CN(C)CC1CCOCC1,inactive
4,COc1ccc(NC(=O)Nc2ccc3c(c2)CC(=O)N([C@H](C)CO)C[C@H](C)[C@@H](CN(C)Cc2ccc(Cl)c(Cl)c2)O3)cc1,inactive
5,C[C@@H]1CCCCO[C@@H](CN(C)Cc2ccc(C(F)(F)F)cc2)[C@H](C)CN([C@@H](C)CO)C(=O)c2cc(NC(=O)Nc3ccc(F)cc3)ccc2O1,inactive
6,COc1ccc(C#Cc2ccc3c(c2)O[C@@H](CN(C)C(=O)c2ccccn2)[C@@H](C)CN([C@@H](C)CO)S3(=O)=O)cc1,inactive
7,COc1ccc(NC(=O)Nc2ccc3c(c2)C(=O)N([C@H](C)CO)C[C@H](C)[C@@H](CN(C)C(=O)Nc2ccc4c(c2)OCO4)OCCCC[C@H](C)O3)cc1,active
8,Cc1cc(C(=O)c2cc3cc(Cl)ccc3o2)ccc1Cl,inactive
9,CCOC(=O)CCn1cc(F)c(=O)[nH]c1=O,inactive
10,C[C@@H]1CN([C@@H](C)CO)C(=O)c2cc(NC(=O)NC3CCCCC3)ccc2O[C@H]1CN(C)Cc1ccc(Oc2ccccc2)cc1,inactive
11,C[C@@H]1CN([C@H](C)CO)C(=O)c2cc(NC(=O)Nc3cccc4ccccc34)ccc2O[C@@H](C)CCCCO[C@@H]1CN(C)C(=O)NC1CCCCC1,inactive
12,CCC1=NCCO1,inactive
13,O=C(C[C@H]1CC[C@H]2[C@@H](COC[C@@H](O)CN2C(=O)Nc2ccc(C(F)(F)F)cc2)O1)NCCc1ccncc1,inactive
14,Cc1ccc(S[C@H](C)C(=O)c2ccc(C)c(Cl)c2)cc1,inactive
15,C[C@@H]1CN([C@@H](C)CO)S(=O)(=O)c2ccc(C#Cc3ccccc3F)cc2O[C@@H]1CN(C)C(=O)Cc1cccnc1,active
16,Nc1nc(=O)c2[nH]c(=O)c(=O)[nH]c2[nH]1,inactive
17,Cc1ccc(-c2ccc3c(c2)O[C@@H](CN(C)C(=O)Nc2ccc(C(F)(F)F)cc2)[C@@H](C)CN([C@@H](C)CO)S3(=O)=O)cc1,inactive
18,O=C(O[C@@H]1O[C@@H]2COC(=O)c3cc(Oc4c(C(=O)O)cc(O)c(O)c4O)c(O)c(O)c3-c3c(cc(O)c(O)c3O)C(=O)O[C@H]2[C@H](OC(=O)c2cc(O)c(O)c(O)c2)[C@H]1OC(=O)c1cc(O)c(O)c(O)c1)c1cc(O)c(O)c(O)c1,inactive
19,C[C@H]1CN([C@@H](C)CO)C(=O)c2cccc(NC(=O)Nc3ccc(F)cc3)c2O[C@@H]1CN(C)Cc1ccc(C(F)(F)F)cc1,inactive
20,COc1ccc(S(=O)(=O)N(C)C[C@H]2Oc3ccc(NC(=O)Cc4ccccc4)cc3CC(=O)N([C@H](C)CO)C[C@@H]2C)cc1,inactive
21,COc1cccc(NC(=O)N(C)C[C@@H]2Oc3ncc(C#Cc4ccncc4)cc3C(=O)N([C@@H](C)CO)C[C@H]2C)c1,inactive
22,COc1ccc(S(=O)(=O)N(C)C[C@@H]2OCCCC[C@H](C)Oc3ccc(NC(=O)Nc4ccc(C(F)(F)F)cc4)cc3C(=O)N([C@H](C)CO)C[C@H]2C)cc1,inactive
